Records with an inconclusive call do not appear. Activity calls are given as the source filed them. Unless noted, calls come from the whole dose curve; as a rule, active = well fitted inhibition curve with a large enough effect; inconclusive = small, poorly fitted or top-dose-only effect; inactive = no such curve, though single readings can be large or run the other way.
Legend:
[1] = NS1 protein of Zika virus - qHTS assay to identify small molecule inhibitors in human HEK 293 cells (AID 1347053); note: series mostly up to about 46 µM; nearly all actives have a fitted effect of over 55% in size
How it was run: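 HEK 293 cells, seeded 20 h at 37 C, were pretreated with compound 1 h, then infected with ZIKV MR766 (MOI = 0.5) for 24 h. NS1 was read by TR-FRET with two anti-NS1 antibodies, normalized to uninfected and infected wells.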

[2] = qHTS for Inhibitors of the Functional Ribonucleoprotein Complex (vRNP) of Lassa (LASV) Arenavirus: LASV Primary Screen - GLuc reporter signal (AID 1347082; calls by dose curve; tested in HEK293 reporter line; note: series mostly up to about 57 µM; nearly all actives have a fitted effect of over 60% in size)
[3] = qHTS for Inhibitors of the Functional Ribonucleoprotein Complex (vRNP) of Lassa (LASV) Arenavirus: Viability assay - alamar blue signal for LASV Primary Screen (AID 1347083; calls by dose curve; tested in HEK293 reporter line; note: series mostly up to about 57 µM; nearly all actives have a fitted effect of over 80% in size)
[4] = qHTS for Inhibitors of the Functional Ribonucleoprotein Complex (vRNP) of Lymphocytic Choriomeningitis Arenaviruses (LCMV): Viability assay - alamar blue signal for LCMV Primary Screen (AID 1347085; calls by dose curve; tested in HEK293 reporter line; note: series mostly up to about 57 µM; nearly all actives have a fitted effect of over 80% in size)

Measured: Potency

C[C@]12CC[C@H]3[C@@H](CCC4=CC(=O)CC[C@@H]43)[C@@H]1CC[C@@H]2O
inactive: [1] | [2] | [3] | [4]

CC#C[C@]1(O)CC[C@H]2[C@@H]3C[C@H](C)C4=CC(=O)CC[C@]4(C)[C@H]3CC[C@@]21C
inactive: [1] | [2] | [3] | [4]

CC(Cc1ccccc1)NCCCCl (stereo unspecified)
inactive: [1] | [2] | [3] | [4]

CCOC(=O)C1(c2ccccc2)CCN(CCc2ccc(N)cc2)CC1
inactive: [1] | [2] | [3] | [4]

C=CC[C@]1(O)CC[C@H]2[C@@H]3CCC4=CC(=O)CCC4=C3C=C[C@@]21C
inactive: [1] | [2] | [3] | [4]

Cc1cccc(Cc2cnc[nH]2)c1C
inactive: [1] | [2] | [3] | [4]

CN1C2CCC(C)(C)C1CC(OC(=O)C(O)(c1cccs1)c1cccs1)C2 (stereo unspecified)
inactive: [1] | [2] | [3] | [4]

CC(CC(C(N)=O)(c1ccccc1)c1ccccc1)N(C)C (stereo unspecified)
inactive: [1] | [2] | [3] | [4]

CC1Sc2c(C(=O)O)c(=O)c3cc(F)c(N4CCNCC4)cc3n21 (stereo unspecified)
inactive: [1] | [2] | [3] | [4]

CCCOC(=O)Cc1ccc(OCC(=O)N(CC)CC)c(OC)c1
inactive: [1] | [2] | [3] | [4]

O=C(O)CCCCCCNC1c2ccccc2CCc2ccccc21
inactive: [1] | [2] | [3] | [4]

CNC(C)Cc1ccccc1OC (stereo unspecified)
inactive: [1] | [2] | [3] | [4]

Oc1ccc([C@H]2CNCc3c2ccc(O)c3O)cc1O
inactive: [1] | [2] | [3] | [4]

CCN1CCCC1CNC(=O)C(O)(c1ccccc1)c1ccccc1 (stereo unspecified)
inactive: [1] | [2] | [3] | [4]

CCN(CC)Cc1nccn1-c1ccc([N+](=O)[O-])cc1C(=O)c1ccccc1Cl
inactive: [1] | [2] | [3] | [4]

ClCc1cccc(Cl)c1
inactive: [1] | [2] | [3] | [4]

NC1(c2ccccc2)CCCCC1
inactive: [1] | [2] | [3] | [4]

O=C(CCCCl)c1ccc(F)cc1
inactive: [1] | [2] | [3] | [4]

CCOC(=O)NC(C)(C)Cc1ccc(Cl)cc1
inactive: [1] | [2] | [3] | [4]

O=c1[nH]c2cc(Cl)ccc2n1C1CCNCC1
inactive: [1] | [2] | [3] | [4]

Nc1ccc(Cl)cc1C(=O)c1ccccc1F
inactive: [1] | [2] | [3] | [4]

CC(CC(C#N)(c1ccccc1)c1ccccc1)N(C)C (stereo unspecified)
inactive: [1] | [2] | [3] | [4]

Nc1ccccc1C(=O)OCC(O)CO (stereo unspecified)
inactive: [1] | [2] | [3] | [4]

Sc1ccccc1Cl
inactive: [1] | [2] | [3] | [4]

CCc1ccc(C2CCNCC2)cc1
inactive: [1] | [2] | [3] | [4]

CCc1cc(OC)c(C[C@H](C)N)cc1OC
inactive: [1] | [2] | [3] | [4]

CN1CCC(N(Cc2ccccc2)c2ccccc2)CC1
inactive: [1] | [2] | [3] | [4]

O=C1CN2CCOC2(c2ccccc2Cl)c2cc(Cl)ccc2N1 (stereo unspecified)
inactive: [1] | [2] | [3] | [4]

CCOP(=S)(OCC)O/N=C(\C#N)c1ccccc1
inactive: [1] | [2] | [3] | [4]
